Reference: PubChem BioAssay (EPA / NIEHS)
The source made the active and inactive calls. Rule for the calls: active = hit-call score of the fitted dose curve at least 0.9, where 1 is the maximum; inconclusive = response in the unintended direction; inactive = score below 0.9.

Biological target: Estrogen receptor beta (Homo sapiens) (UniProt Q92731)
Experiment: OT_ER_ERbERb_1440: Odyssey Thera (OT) 24-hour HEK293T Protein-Complementation Assay for Estrogen Receptor-beta/-beta Homodimer (AID 2283380);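 note: scored as signal increase over DMSO baseline for both agonists and antagonists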
Experimental: OT_ER_ERbERb_1440 is a cell-based assay that uses HEK293T, a human kidney cell line, with measurements taken at 24 hours after chemical dosing in a 384-well plate.OT_ER_ERbERb_1440 is one of one assay component(s) measured or calculated from the OT_ER_ERbERb_1440 assay. It is designed to make measurements of protein fragment complementation, a form of binding reporter, as detected with fluorescence intensity signals by Protein-fragment Complementation technology.Data from the assay component OT_ER_ERbERb_1440 was analyzed into 1 assay endpoint. This assay endpoint, OT_ER_ERbERb_1440, was analyzed in the positive analysis fitting direction relative to DMSO as the negative control and baseline of activity. Using a type of binding reporter, measures of receptor for gain-of-signal activity can be used to understand the binding at the pathway-level as they relate to the gene ESR2. Furthermore, this assay endpoint can be referred to as a primary readout, because the performed assay has only produced 1 assay endpoint. To generalize the intended target to other relatable targets, this assay endpoint is annotated to the nuclear receptor intended target family, where the subfamily is steroidal.
Protein-fragment complementation assay, or PCA, is a method for the identification and quantification of protein-protein interactions. In the PCA, the proteins of interest ("bait" and "prey") are each covalently linked to fragments of a third protein (e.g. DHFR, which acts as a "reporter"). Interaction between the bait and the prey proteins brings the fragments of the reporter protein in close proximity to allow them to form a functional reporter protein whose activity can be measured. The OT ER beta / ER beta assay is a homodimer PCA of the ligand binding domain (LBD; amino acids 310-547) of human ER beta stably expressed in HEK293T cells. […] Cells are fixed in 4 percent formaldehyde and stained with Draq5 (BioStatus) to identify cells prior to signal detection. Fluorescent signal in the basal state of the assay is very low and is primarily punctuate and cytoplasmic. Modulation of this assay is quantified as an increase in mean fluorescence intensity in the nucleus (for agonists) or in the nucleus and cytoplasm (antagonists) relative to vehicle controls, and can be quantified on a high content imaging device or a laser scanning cytometer. The latter instrument is favored for this assay because of the rapid mode of data acquisition, the ability to acquire data from the entire cell population in a well (as opposed to a fraction of the well on the high content devices) and the larger dynamic range typically achieved with this instrument. To assess sensitivity of the ER beta/ER beta LBD assay to ligand, cells were treated with the ER agonist 17- beta-estradiol (E2) in 10-point concentration- response format for 24 hours and monitored response on a laser scanning plate cytometer (Acumen eX3; TTP Lab Tech).

Chain of Estrogen receptor beta (Homo sapiens) (Q92731 whole entry, looked up): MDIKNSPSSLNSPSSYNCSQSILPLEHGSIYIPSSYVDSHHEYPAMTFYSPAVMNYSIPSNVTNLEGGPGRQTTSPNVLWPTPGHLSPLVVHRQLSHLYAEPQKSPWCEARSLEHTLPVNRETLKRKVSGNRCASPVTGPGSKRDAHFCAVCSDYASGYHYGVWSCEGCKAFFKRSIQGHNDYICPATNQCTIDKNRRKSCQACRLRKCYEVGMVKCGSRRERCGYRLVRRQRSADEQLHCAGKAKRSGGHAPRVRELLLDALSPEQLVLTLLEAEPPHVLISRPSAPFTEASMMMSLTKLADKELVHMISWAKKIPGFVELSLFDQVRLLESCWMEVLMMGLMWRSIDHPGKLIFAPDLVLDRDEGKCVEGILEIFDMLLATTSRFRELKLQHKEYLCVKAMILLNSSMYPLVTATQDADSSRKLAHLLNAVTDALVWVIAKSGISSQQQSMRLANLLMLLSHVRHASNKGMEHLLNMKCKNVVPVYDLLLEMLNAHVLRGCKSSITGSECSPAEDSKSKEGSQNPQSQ

SMILES | outcome | AC50
CCOC(=O)NC(=S)Nc1ccccc1NC(=S)NC(=O)OCC | inactive | –
CCC(=O)c1ccc(Cl)cc1 | inactive | –
c1ccc2c(c1)CCCC2 | inactive | –
CCCCCCCCCCCCCCCC[N+](C)(C)C | inactive | –
c1cc[n+]2c(c1)-c1cccc[n+]1CC2 | inactive | –
CC1(C)[C@H](C(=O)O[C@H](C#N)c2cccc(Oc3ccccc3)c2)[C@@H]1C=C(Br)Br | inactive | –
CNC(=N[N+](=O)[O-])NCC1CCOC1 (stereo not given) | inactive | –
O=C(NCNC(=O)NC1C(=O)NC(=O)N1CO)NC1C(=O)NC(=O)N1CO (stereo not given) | inactive | –
CCC1CCC(=O)O1 (stereo not given) | inactive | –
CCOP(=O)(OCC)OCC | inactive | –
CC(=O)C=Cc1ccccc1 | inactive | –
CN(C)N | inactive | –
CC(O)CN(CC(C)O)CC(C)O (stereo not given) | inactive | –
O=P(O)(Oc1ccccc1)Oc1ccccc1 | inactive | –
O=[N+]([O-])c1ccc(Cl)cc1 | inactive | –
O=C(NC(=O)c1c(F)cccc1F)Nc1ccc(Oc2ccc(C(F)(F)F)cc2Cl)cc1F | inactive | –
CCc1cccc(C)c1N(C(=O)CCl)[C@@H](C)COC | inactive | –
CN(C)C(=O)C(c1ccccc1)c1ccccc1 | inactive | –
Nc1cc(Cl)cc(Cl)c1 | inactive | –
CC(C)(c1cc(Cl)c(O)c(Cl)c1)c1cc(Cl)c(O)c(Cl)c1 | inactive | –

SMILES | outcome | AC50
C=CC(=O)OCC(CC)CCCC (stereo not given) | inactive | –
Nc1ccc(Cl)c(Cl)c1 | inactive | –
CC(C)c1ccc(O)cc1 | – | 50 µM (active)
CC(=O)c1cc2c(cc1C)C(C)(C)C(C)CC2(C)C (stereo not given) | – | 12.5 µM (active)
COc1cc(OC)nc(Oc2cccc(Oc3nc(OC)cc(OC)n3)c2C(=O)O)n1 | inactive | –
C=CC(=O)OCCO | inactive | –
O=C1Nc2ccc(Cl)cc2C(c2ccccc2)=NC1O (stereo not given) | inactive | –
Cc1cc(C)c(C2=C(OC(=O)CC(C)(C)C)C3(CCCC3)OC2=O)c(C)c1 | inactive | –
CCOP(O)OCC | inactive | –
CC[N+](=O)[O-] | inactive | –
CC(C)[C@@H](C(=O)O[C@@H](C#N)c1cccc(Oc2ccccc2)c1)c1ccc(Cl)cc1 | inactive | –
CC(Cc1ccc(C(C)(C)C)cc1)CN1C[C@@H](C)O[C@@H](C)C1 (stereo not given in full) | inactive | –
CCCC=NO | inactive | –
C=CCN(CC=C)C(=O)C(Cl)Cl | inactive | –
O=C(CCl)c1ccccc1 | inactive | –
CCOP(=O)(OCC)Oc1ccc([N+](=O)[O-])cc1 | inactive | –
c1ccc(P(c2ccccc2)c2ccccc2)cc1 | inactive | –
O=S(=O)(O)OOS(=O)(=O)O | inactive | –
O=C=Nc1ccccc1 | inactive | –
CC(C)(O)C#N | inactive | –
